Values without a mark were called inactive.
What was measured:
Assay in all cases: log2 ratio of Biotin-Ahx-Ub-VS probe labelling (fragment/DMSO); higher = less target engagement (more negative = stronger competition), active = hit call of the paper (q ≤ 0.05, log2 ratio ≤ -1)
Details in all cases: compound concentration: 200 uM; treatment time: 3 h
ALG13 = molecular target: T1, ALG13 (UniProt Q9NP73)
T1 sequence (whole entry): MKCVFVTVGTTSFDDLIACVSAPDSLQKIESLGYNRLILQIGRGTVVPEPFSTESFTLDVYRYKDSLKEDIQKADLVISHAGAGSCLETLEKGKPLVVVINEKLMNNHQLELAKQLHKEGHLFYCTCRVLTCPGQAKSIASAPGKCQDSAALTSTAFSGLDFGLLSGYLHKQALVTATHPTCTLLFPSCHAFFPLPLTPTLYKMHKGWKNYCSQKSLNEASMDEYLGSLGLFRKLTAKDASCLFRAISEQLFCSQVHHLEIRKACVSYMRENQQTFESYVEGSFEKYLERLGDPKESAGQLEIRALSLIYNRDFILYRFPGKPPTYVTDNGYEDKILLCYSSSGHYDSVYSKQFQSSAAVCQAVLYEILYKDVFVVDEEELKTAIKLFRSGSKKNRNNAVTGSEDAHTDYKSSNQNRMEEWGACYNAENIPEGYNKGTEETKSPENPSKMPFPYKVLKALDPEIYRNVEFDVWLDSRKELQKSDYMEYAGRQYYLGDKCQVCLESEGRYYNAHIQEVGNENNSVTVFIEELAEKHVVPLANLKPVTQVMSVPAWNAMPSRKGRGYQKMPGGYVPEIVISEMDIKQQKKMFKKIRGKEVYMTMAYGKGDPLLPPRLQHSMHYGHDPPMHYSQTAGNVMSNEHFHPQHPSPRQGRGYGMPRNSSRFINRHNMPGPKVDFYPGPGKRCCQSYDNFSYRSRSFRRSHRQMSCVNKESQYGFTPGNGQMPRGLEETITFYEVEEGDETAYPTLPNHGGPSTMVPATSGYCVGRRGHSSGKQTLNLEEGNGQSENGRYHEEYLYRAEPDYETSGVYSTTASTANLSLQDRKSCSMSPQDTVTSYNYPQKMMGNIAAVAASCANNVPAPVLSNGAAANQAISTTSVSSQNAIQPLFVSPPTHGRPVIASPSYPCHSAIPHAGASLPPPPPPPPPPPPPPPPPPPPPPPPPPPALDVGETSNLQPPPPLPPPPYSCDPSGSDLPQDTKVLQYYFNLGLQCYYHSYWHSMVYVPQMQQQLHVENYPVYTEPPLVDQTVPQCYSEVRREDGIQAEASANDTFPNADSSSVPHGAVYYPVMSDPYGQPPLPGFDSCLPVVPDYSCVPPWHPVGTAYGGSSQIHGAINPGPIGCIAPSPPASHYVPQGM
Method in brief: (§1)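 The table lists average log2 ratios of fragment over vehicle, from an unpaired t-test on global-median-normalised Spectronaut label-free quantities. Proteins with ≥2 unique peptides were used. Samples were HEK293T lysate (495 µg) treated in triplicate with fragment at 200 µM or vehicle for 3 h, then with Biotin-Ahx-Ub-VS (0.5 µM final) for 1 h, with labelled DUBs NeutrAvidin-enriched and run by diaPASEF LC-MS/MS.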

ATXN3 = ATXN3 (UniProt P54252)
ATXN3, sequence (P54252 whole entry): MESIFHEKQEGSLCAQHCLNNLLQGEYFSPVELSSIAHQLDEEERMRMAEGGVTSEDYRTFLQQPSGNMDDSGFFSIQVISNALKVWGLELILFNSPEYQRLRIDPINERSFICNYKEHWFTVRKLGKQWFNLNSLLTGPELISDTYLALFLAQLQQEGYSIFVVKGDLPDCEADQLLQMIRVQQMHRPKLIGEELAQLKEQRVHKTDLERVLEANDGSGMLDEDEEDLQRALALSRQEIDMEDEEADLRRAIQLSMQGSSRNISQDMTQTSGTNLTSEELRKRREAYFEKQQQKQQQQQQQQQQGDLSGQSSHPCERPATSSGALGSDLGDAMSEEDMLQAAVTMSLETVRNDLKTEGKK
Method in brief: as §1

BAP1 = molecular target: T2, BAP1 (UniProt Q92560)
T2 sequence (whole entry): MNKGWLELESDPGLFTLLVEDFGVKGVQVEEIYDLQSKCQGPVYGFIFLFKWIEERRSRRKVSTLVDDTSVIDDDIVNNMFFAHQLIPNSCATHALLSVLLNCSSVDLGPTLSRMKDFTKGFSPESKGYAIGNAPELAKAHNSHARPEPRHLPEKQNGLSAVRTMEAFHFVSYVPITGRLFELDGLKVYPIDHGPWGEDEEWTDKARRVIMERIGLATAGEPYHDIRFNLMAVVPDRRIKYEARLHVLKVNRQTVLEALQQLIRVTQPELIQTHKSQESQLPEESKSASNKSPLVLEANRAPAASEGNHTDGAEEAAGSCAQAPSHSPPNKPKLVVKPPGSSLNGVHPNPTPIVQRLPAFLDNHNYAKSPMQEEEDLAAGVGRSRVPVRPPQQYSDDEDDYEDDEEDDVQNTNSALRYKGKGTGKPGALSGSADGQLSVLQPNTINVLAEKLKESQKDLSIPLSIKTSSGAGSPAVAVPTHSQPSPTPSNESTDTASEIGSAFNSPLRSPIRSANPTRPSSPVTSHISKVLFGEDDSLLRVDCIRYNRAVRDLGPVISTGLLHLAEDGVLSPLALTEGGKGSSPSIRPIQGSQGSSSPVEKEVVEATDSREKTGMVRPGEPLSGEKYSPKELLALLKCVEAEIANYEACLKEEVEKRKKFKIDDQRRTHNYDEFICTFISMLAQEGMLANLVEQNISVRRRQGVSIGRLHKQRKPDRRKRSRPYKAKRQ
Method in brief: as §1

EIF3F = EIF3F (UniProt O00303)
EIF3F, sequence (O00303 whole entry): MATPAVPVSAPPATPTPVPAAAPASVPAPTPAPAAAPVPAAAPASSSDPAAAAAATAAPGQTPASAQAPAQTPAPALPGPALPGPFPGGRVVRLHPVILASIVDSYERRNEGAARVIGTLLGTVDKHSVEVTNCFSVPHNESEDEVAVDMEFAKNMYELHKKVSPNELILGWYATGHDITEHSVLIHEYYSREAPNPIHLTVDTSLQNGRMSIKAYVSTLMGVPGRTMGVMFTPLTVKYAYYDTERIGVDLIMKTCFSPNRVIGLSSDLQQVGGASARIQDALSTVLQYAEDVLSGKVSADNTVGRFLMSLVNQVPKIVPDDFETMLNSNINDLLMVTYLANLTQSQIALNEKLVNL
Method in brief: as §1

EIF3H = EIF3H (UniProt O15372)
EIF3H, sequence (O15372 whole entry): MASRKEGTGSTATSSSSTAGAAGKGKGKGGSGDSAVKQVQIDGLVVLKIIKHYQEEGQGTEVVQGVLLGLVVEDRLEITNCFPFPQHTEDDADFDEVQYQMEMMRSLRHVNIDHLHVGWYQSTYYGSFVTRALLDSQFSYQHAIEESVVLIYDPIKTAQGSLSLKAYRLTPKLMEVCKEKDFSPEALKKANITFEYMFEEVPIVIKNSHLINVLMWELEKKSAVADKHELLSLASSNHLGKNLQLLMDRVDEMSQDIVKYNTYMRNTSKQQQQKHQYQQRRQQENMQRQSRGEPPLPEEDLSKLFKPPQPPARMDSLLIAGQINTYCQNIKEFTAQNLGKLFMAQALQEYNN
Method in brief: as §1

FAM105A = molecular target: T3, FAM105A (UniProt Q9NUU6)
T3 sequence (whole entry): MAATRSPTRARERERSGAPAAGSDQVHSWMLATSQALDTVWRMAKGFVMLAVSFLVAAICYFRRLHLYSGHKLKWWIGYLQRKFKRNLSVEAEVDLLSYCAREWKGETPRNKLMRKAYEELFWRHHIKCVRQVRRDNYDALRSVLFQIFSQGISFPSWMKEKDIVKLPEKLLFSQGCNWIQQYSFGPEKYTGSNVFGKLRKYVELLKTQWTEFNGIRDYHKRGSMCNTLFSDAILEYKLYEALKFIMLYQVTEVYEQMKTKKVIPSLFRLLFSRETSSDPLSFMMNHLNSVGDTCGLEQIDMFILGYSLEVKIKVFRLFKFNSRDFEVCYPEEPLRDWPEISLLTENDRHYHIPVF
Method in brief: as §1

OTUB1 = OTUB1 (UniProt Q96FW1)
OTUB1, sequence (Q96FW1 whole entry): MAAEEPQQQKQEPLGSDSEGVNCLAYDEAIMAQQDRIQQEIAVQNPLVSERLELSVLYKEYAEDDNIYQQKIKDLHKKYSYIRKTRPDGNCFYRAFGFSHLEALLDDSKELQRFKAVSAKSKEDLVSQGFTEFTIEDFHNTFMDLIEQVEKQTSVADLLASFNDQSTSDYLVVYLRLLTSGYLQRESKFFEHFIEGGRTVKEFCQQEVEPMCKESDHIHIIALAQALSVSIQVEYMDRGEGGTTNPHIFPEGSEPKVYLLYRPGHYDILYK
Method in brief: as §1

OTUD4 = molecular target: T4, OTUD4 (UniProt Q01804)
T4 sequence (whole entry): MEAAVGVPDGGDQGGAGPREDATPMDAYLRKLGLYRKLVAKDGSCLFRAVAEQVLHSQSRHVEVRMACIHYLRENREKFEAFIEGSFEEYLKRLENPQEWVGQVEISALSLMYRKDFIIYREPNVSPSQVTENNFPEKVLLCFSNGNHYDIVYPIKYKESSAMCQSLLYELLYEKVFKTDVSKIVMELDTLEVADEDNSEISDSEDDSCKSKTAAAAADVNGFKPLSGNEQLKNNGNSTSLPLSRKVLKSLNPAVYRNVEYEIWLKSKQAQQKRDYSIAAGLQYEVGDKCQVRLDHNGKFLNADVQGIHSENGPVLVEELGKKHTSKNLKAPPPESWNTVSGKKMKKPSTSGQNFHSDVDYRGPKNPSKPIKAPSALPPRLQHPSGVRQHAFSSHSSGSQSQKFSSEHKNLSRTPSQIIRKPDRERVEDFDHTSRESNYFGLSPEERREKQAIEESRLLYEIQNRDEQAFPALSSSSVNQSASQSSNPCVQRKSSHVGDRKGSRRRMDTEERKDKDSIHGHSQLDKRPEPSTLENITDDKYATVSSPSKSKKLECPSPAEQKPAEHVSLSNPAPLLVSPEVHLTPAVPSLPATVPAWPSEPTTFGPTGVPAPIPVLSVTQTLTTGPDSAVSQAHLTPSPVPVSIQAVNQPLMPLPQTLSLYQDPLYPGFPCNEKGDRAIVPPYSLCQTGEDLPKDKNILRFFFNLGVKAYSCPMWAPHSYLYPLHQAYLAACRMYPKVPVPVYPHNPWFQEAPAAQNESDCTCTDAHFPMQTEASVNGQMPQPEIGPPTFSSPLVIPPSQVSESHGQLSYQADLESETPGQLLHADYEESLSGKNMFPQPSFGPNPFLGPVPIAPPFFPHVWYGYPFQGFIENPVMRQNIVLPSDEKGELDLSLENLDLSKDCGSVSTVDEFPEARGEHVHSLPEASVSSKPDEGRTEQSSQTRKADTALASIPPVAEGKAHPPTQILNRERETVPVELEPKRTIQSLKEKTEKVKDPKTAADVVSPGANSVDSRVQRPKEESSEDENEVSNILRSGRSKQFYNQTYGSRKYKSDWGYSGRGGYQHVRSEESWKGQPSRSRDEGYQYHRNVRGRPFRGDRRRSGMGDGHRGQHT
Method in brief: as §1

OTUD5 = molecular target: T5, OTUD5 (UniProt Q96G74)
T5 sequence (whole entry): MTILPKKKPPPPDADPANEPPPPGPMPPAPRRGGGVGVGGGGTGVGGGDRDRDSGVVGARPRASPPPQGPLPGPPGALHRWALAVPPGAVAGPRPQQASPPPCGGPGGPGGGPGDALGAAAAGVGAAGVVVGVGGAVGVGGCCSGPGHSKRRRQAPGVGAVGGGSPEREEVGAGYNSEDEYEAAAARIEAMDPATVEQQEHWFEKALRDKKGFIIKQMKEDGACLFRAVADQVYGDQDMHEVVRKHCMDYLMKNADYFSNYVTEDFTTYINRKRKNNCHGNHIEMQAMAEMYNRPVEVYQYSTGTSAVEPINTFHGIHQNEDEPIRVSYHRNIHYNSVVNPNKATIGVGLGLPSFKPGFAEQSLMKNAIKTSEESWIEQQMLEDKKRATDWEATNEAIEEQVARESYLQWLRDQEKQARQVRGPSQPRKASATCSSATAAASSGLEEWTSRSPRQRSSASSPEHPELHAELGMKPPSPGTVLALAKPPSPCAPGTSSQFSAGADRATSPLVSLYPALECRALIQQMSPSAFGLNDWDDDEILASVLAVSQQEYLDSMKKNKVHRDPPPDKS
Method in brief: as §1

Row | Compound | log2 ratio of Biotin-Ahx-Ub-VS probe labelling (ALG13) | log2 ratio of Biotin-Ahx-Ub-VS probe labelling (ATXN3) | log2 ratio of Biotin-Ahx-Ub-VS probe labelling (BAP1) | log2 ratio of Biotin-Ahx-Ub-VS probe labelling (EIF3F) | log2 ratio of Biotin-Ahx-Ub-VS probe labelling (EIF3H) | log2 ratio of Biotin-Ahx-Ub-VS probe labelling (FAM105A) | log2 ratio of Biotin-Ahx-Ub-VS probe labelling (OTUB1) | log2 ratio of Biotin-Ahx-Ub-VS probe labelling (OTUD4) | log2 ratio of Biotin-Ahx-Ub-VS probe labelling (OTUD5)
1 | CNC(=O)C1(NC(=O)CCl)CCCCC1 | -1.06 | -0.161 | -1.12 (active) | -0.192 | 0.0858 | -0.00491 | 0.0146 | -0.439 | -0.0782
2 | O=C(CCl)N1CCC(=C(F)CO)C1 | -0.0371 | -0.106 | -0.015 | -0.0747 | -0.169 | -0.0583 | -0.0358 | 0.198 | -0.126
3 | O=C(CCl)NCc1ccc(N2CCOCC2)nc1 | 0.174 | -0.193 | -2.61 (active) | -0.156 | 0.183 | 0.479 | 0.0139 | -0.539 | -0.385
4 | O=C(CCl)Nc1nc(-c2cccs2)cs1 | 0.184 | -0.6 | -3.09 (active) | -0.0224 | 0.216 | -0.186 | 0.196 | -0.708 | -0.636

Source: the supplement of paper PMC11732987, “Enantioselective OTUD7B fragment discovery through chemoproteomics screening and high-throughput optimisation” (Communications Chemistry, 2025)
